Laboratory results taken from PubChem BioAssay (NCI).
Compounds without any hit were thinned out: in the full panel of roughly 83,000, 20% have a hit.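 96-well plates, one dose, 48 hours. Percent growth reported; active if below 10.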 Calls of active or inactive are those of the source.

test system: HL-60(TB) leukemia; experiment: NCI-60 one-dose screen, 48 h (100 = growth as untreated, 0 = no growth, -100 = all killed); settings: 10 µM unless noted

SMILES | growth
O=C1CCC(C(=O)N/N=C/c2ccc([N+](=O)[O-])cc2)N1 (stereo not given) | 96.7% (inactive)
COc1ccccc1N=Nc1c(O)ccc2cc(S(=O)(=O)O)ccc12 | 106% (inactive)
CCC(O)C(C)(C)C (stereo not given) | 114% (inactive)
COc1ccc(-c2ccc(=O)oc2C#Cc2cc(OC)c(OC)c(OC)c2)cc1O | -45.7% (active)
Cc1nn(-c2nc3ccccc3[nH]2)c2c1C(c1ccc3c(c1)OCO3)CC(=O)N2 (stereo not given) | -24.3% (active)
O=C(Cn1c2ccccc2c2ccncc21)N/N=C/c1c[nH]c2ccccc12 | 74.5% (inactive)
C=C(CNCCO)[C@@H]1CC[C@]2(CO)CC[C@]3(C)[C@H](CC[C@@H]4[C@@]5(C)CCC(N)C(C)(C)[C@@H]5CC[C@]43C)[C@@H]12 (stereo not given in full) | 32.4% (inactive)
N#Cc1ccc(-c2ccc(COc3ccc(CC4SC(=O)NC4=O)cc3)cc2)cc1 (stereo not given) | 70.5% (inactive)
Cc1nn(-c2ccccc2)nc1C(=O)Nc1ccccc1C(=O)NCC1CC1 | 95.8% (inactive)
COc1ccc(-c2cc(Cc3cccs3)c(=O)n(Cn3ccc4ccccc43)n2)cc1 | 98.4% (inactive)
COc1cc(C2CC(c3cccc(Nc4ccncc4)c3)=NN2C(C)=O)cc(OC)c1OC (stereo not given) | 94.6% (inactive)
O=C1C=CC(Nc2ccccc2[N+](=O)[O-])C1Nc1ccccc1[N+](=O)[O-] (stereo not given) | 25.1% (inactive)
Cc1cc(C#Cc2ccccc2)ccc1-n1c(/C=C/c2cc(O)ccc2O)nc2ccccc2c1=O | -11.9% (active)
CCN(CC)c1ccc(/C=C\c2cc(C)c3cc(C)ccc3n2)cc1 | 21.5% (inactive)
COc1cc(-c2csc(NC(=O)c3cc(C(F)(F)F)cc(C(F)(F)F)c3)n2)cc(OC)c1OC | 29.6% (inactive)
CC1C(C)N(C(=O)CCl)c2ccccc2N1C(=O)CCl (stereo not given) | -56.9% (active)
O=C(O)c1occ(Cl)c1Cl | 75.3% (inactive)
CCCCCCCCC/C(=N\NC(=O)c1ccncc1)c1ccc(O)c(O)c1O | 0.166% (active)
CCOc1ccncc1[N+](=O)[O-] | 103% (inactive)
O=C(Nc1cccnc1Nc1ccc(Cl)cc1)c1cn(Cc2ccc(F)cc2)nn1 | 109% (inactive)

SMILES | growth
N#CC1=C(N)Oc2c(c(N)nn2-c2ccccc2)C1c1ccc(Cl)cc1 (stereo not given) | 110% (inactive)
O=[N+]([O-])c1cccc(SSc2cccc([N+](=O)[O-])c2)c1 | 93.6% (inactive)
CC(=O)Oc1cccc(OC(C)=O)c1OC(C)=O | 103% (inactive)
CN1CCN(Cc2ccc(NC(=O)c3[nH]ncc3Nc3ncnc4c3CCC4)cc2)CC1 | -22.1% (active)
COc1ccc2nc3ccccc3c(NCc3ccc(Cl)cc3)c2c1 | -64.5% (active)
CSc1nc2c(c(=O)n1C)N=C1c3ccccc3C(=O)C1C(c1ccccc1)N2 (stereo not given) | 84.5% (inactive)
O=C(Nc1ncc(Cc2cc(C(F)(F)F)ccc2Cl)s1)C(=S)N1CCOCC1 | 98.1% (inactive)
O=C1COc2ccccc2C(=O)N1CCCCN1CCCCC1 | 75.3% (inactive)
Cc1nc2ccccc2n1CC1NC(=O)NC1=O (stereo not given) | 95.1% (inactive)
Cc1[nH]n(C(=O)c2ccncc2)c(=O)c1N=Nc1ccc(S(=O)(=O)Nc2ccncn2)cc1 | 91.3% (inactive)
CC1CCC(n2cnc3c(Cl)ncnc32)O1 (stereo not given) | 112% (inactive)
O=C/C=C/c1ccc([N+](=O)[O-])cc1Cl | 82.6% (inactive)
COc1cc(C(=O)/C=C/c2cccnc2Nc2ccc(Cl)cc2)cc(OC)c1OC | -27.2% (active)
C=C1CCC2C3(C)COC(c4ccccc4)OC3CCC2(C)C1/C=C/C1=CCOC1=O (stereo not given) | 0.949% (active)
COC(=O)[C@]12CC[C@@H](C)[C@H](C)[C@@H]1C1=CC[C@@H]3[C@@]4(C)CC(=O)[C@H](O)[C@@]5(C)COC(=C45)C[C@@]3(C)[C@]1(C)CC2 | -37.5% (active)
COc1ccc(-c2nnc(COc3ccc(NC(=O)Nc4cc(C(F)(F)F)cc(C(F)(F)F)c4)cc3F)o2)cc1 | -17.2% (active)
Cc1ccc(-c2nc3c(N=Nc4ccc(S(N)(=O)=O)cc4)c(N)nn3c(N)c2C#N)cc1 | 2.71% (active)
O=C1NN(C(=O)c2ccc(Cl)cc2)C(c2ccccc2)=N/C1=C\c1cn(-c2ccccc2)nc1-c1ccccc1 | 94.5% (inactive)
COc1ccc(C2[C@@H](Cl)C(=O)N2c2cc(OC)c(OC)c(OC)c2)cc1Cl (stereo not given in full) | -30.3% (active)
CCc1ccc(Oc2c(-c3ccc(OCc4ccc(Cl)cc4)cc3O)nn(C)c2C(F)(F)F)cc1 | -36.9% (active)
